The source made the active and inactive calls. Unless noted, the rule behind the calls is not given here.
Assays:
[1] = compounds binding Alexa647 anti-His antibody – biochemical, small-molecule microarray, 635 nm fluorescence, artefact control for SMM control protein annotation, primary screen (AID 1128); conditions: higher = more signal;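 note: score merges feature fluorescence with signal-to-noise for each printed compound spot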
[2] = tested on: Human papillomavirus type 1a E7 protein (residues 1-88); assay: HPV1a E7 small-molecule binders, primary screen, biochemical, small-molecule microarray, residues 1-88, 635 nm (AID 1129); conditions: small-molecule microarray binding, fluorescence 635 nm; higher = more signal
[3] = target: Focal adhesion kinase 1 (Homo sapiens) (UniProt Q05397); assay: PTK2 protein binding on printed compound slides – biochemical, small-molecule microarray, 635/667 nm fluorescence, BSA, DTT, primary screen (AID 1130); conditions: 635 nm fluorescence, higher = more signal;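 note: composite of spot emission at 667 nm and signal to noise over triplicate slides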
[4] = tested on: Fibrinogen (Alexa647-labelled); assay: Alexa647-fibrinogen binding to printed small molecules – biochemical, small-molecule microarray, 635/667 nm fluorescence, artefact control for SMM control-protein annotation, profiling panel (AID 1131); conditions: fibrinogen-A647 binding fluorescence, higher = more signal;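 note: z-score merges 667 nm fluorescence with per-spot signal-to-noise over triplicate slides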
[5] = target: Follistatin (Homo sapiens) (UniProt P19883); assay: FST protein binding to printed compounds – biochemical, small-molecule microarray, 635/667 nm fluorescence, primary screen (AID 1132); conditions: 635 nm fluorescence, higher = more signal
[6] = target: Fibroblast growth factor 2 (Homo sapiens) (UniProt P09038); assay: basic fibroblast growth factor binding to printed compounds – biochemical, small-molecule microarray, 635/667 nm fluorescence, primary screen (AID 1133); conditions: FGF2, fluorescence 635/667, higher = more signal
[7] = JC-1 mitochondrial potential readout, lung cancer cells – cell-based, A549, JC-1 fluorescence, basal, 24 h, 100 nL, profiling panel (AID 1138); conditions: higher = more signal;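 note: A549 lung adenocarcinoma cells under basal conditions with no added stimulus; test concentration not given here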
Lefty1 = Lefty1 protein binding to printed compounds – biochemical, small-molecule microarray, 635/667 nm fluorescence, primary screen (AID 1139); conditions: fluorescence 635/667, higher = more signal
[8] = tested on: wheat germ agglutinin (Triticum aestivum), Alexa647-labelled; assay: Alexa647-WGA lectin binding to printed small molecules – biochemical, small-molecule microarray, 635/667 nm fluorescence, artefact control for SMM control-protein annotation, profiling panel (AID 1140); conditions: WGA-A647 binding, 635 nm fluorescence, higher = more signal;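 note: score merges 667 nm feature emission with signal to noise over triplicate slides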
[9] = target: Luciferin 4-monooxygenase (Photinus pyralis) (UniProt P08659); assay: inhibition of purified Photinus pyralis luciferase – biochemical, luminescence, purified enzyme, 2006 set, primary screen (AID 1141); conditions: purified firefly luciferase, SteadyGlo luminescence, 30 min; higher = more signal, called active from +8 up or from −8 down;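 note: cell-free assay with purified firefly luciferase at 100 ng per well in PBS; test concentration not given here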
[10] = tested on: Wnt5a (protein binding on small-molecule microarray); assay: small molecules binding Wnt5a protein – biophysical, small-molecule microarray, 635/667 nm fluorescence, primary screen (AID 1142); conditions: 635 nm fluorescence, higher = more signal;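 note: fluorescence read at 667 nm with signal to noise per printed feature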
[11] = ATP-based viability of Huh7 replicon cells – cell-based, CellTiter-Glo luminescence, basal, 48 h, cytotoxicity control for HCV replication inhibitor project, primary screen (AID 1143); conditions: higher = more signal, called active from +8 up or from −8 down;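 note: Huh7 hepatoma cells carrying a hepatitis C replication reporter with no stimulus; test concentration not given here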
[12] = Pseudomonas biofilm growth suppression – PAO1 strain, BacTiter-Glo luminescence, LB-PBS, primary screen (AID 1144); conditions: P. aeruginosa PAO1 biofilm, 12 h, higher = more signal
[13] = basal CRE-LacZ reporter activity in PC12 – cell-based, unstimulated, primary screen (AID 1145); conditions: no forskolin, luminescence, 4.5 h, higher = more signal, called active from +8 up or from −8 down
[14] = forskolin-driven CRE-LacZ activity in PC12 – cell-based, CRE-LacZ reporter, forskolin-stimulated, primary screen (AID 1146); conditions: luminescence, 4.5 h, higher = more signal, called active from +8 up or from −8 down;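 note: PC12 cells with 6xCRE LacZ reporter stimulated by forskolin 10 µM; beta-galactosidase reporter signal reflecting CREB driven transcription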
[15] = target: Streptavidin (Streptomyces avidinii) (UniProt P22629); assay: compounds binding control protein streptavidin – biophysical, small-molecule microarray, 635/667 nm fluorescence, artefact control for SMM compound annotation, primary screen (AID 1147); conditions: higher = more signal;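 note: signal reflects streptavidin binding to arrayed compounds as a control protein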
[16] = probe aInhba binding on compound microarray – biochemical, small-molecule microarray, 635/667 nm fluorescence, primary screen (AID 1148); conditions: higher = more signal;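 note: score merges 667nm spot fluorescence with signal-to-noise for antibody binding to printed compounds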
Torsin-1A (Homo sapiens) [17] = target: Torsin-1A (Homo sapiens) (UniProt O14656); assay: TOR1A wild-type binding on microarray – cell lysate, small-molecule microarray, lysate, 635/667 nm, primary screen (AID 1149); conditions: COS7 hTOR1A-WT lysate, 635 nm fluorescence, higher = more signal
Torsin-1A (Homo sapiens) [18] = target: Torsin-1A (Homo sapiens) (UniProt O14656); assay: torsin A mutant lysate binding on microarrays – cell lysate, small-molecule microarray, COS7 lysate, 635/667 nm fluorescence, primary screen (AID 1150); conditions: COS7 hTOR1A mutant lysate, 635 nm fluorescence, higher = more signal;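 note: score pools 667 nm emission and signal to noise measuring lysate protein binding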
[19] = tested on: Sonic hedgehog protein (Shh); assay: Sonic hedgehog microarray binding compounds – biochemical, small-molecule microarray, 635/667 nm fluorescence, primary screen (AID 1151); conditions: 635 nm fluorescence, higher = more signal;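 note: Shh protein binding to compounds spotted on small-molecule microarray slides; score combines spot fluorescence intensity with signal-to-noise across triplicate slides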

Focal adhesion kinase 1 (Homo sapiens), sequence (Q05397 whole entry, looked up): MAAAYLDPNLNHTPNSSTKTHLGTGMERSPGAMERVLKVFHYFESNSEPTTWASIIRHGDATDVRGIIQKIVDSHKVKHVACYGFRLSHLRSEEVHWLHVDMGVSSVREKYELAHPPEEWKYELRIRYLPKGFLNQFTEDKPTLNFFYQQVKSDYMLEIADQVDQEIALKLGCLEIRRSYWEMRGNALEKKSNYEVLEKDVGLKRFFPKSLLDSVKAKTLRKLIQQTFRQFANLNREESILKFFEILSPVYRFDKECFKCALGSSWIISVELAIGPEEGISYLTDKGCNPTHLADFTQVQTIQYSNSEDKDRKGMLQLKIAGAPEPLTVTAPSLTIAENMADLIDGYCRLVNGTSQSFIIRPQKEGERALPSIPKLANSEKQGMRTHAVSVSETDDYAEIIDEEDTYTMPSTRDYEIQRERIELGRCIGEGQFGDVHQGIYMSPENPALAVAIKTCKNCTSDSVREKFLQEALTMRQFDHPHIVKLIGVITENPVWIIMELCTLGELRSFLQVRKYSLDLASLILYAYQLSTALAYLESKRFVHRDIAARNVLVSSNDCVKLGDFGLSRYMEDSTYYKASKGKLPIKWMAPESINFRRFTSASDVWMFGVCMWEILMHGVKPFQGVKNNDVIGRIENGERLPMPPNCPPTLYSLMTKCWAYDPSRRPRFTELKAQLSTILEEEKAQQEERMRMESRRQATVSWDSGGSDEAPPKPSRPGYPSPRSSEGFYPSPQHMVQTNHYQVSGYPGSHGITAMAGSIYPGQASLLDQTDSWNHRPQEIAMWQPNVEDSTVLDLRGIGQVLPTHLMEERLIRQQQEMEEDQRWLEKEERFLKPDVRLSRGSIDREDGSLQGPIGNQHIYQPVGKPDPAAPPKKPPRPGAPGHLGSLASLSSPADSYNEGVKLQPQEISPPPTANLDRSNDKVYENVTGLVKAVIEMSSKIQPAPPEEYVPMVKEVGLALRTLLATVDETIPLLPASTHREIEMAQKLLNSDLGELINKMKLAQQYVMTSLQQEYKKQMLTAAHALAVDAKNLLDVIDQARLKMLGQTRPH
Streptavidin (Streptomyces avidinii), sequence (P22629 whole entry, looked up): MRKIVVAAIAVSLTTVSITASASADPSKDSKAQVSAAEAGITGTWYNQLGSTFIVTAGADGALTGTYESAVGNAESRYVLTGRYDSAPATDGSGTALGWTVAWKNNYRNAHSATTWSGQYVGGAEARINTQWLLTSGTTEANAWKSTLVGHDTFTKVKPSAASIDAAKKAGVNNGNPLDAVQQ
Luciferin 4-monooxygenase (Photinus pyralis), sequence (P08659 whole entry, looked up): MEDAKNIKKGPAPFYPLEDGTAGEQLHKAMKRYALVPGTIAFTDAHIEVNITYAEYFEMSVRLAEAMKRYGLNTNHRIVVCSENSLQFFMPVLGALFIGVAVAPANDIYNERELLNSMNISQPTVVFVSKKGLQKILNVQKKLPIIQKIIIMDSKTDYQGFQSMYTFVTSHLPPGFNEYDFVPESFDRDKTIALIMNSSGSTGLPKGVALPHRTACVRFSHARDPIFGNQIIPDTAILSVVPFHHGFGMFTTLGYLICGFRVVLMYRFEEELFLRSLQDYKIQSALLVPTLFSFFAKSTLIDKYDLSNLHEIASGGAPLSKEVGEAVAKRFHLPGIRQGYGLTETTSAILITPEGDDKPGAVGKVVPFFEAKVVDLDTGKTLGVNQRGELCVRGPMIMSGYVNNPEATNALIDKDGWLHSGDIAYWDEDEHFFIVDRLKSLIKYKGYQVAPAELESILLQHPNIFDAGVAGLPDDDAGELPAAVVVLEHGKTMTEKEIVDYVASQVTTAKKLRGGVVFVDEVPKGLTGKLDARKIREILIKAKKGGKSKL
Torsin-1A (Homo sapiens), sequence (O14656 whole entry, looked up): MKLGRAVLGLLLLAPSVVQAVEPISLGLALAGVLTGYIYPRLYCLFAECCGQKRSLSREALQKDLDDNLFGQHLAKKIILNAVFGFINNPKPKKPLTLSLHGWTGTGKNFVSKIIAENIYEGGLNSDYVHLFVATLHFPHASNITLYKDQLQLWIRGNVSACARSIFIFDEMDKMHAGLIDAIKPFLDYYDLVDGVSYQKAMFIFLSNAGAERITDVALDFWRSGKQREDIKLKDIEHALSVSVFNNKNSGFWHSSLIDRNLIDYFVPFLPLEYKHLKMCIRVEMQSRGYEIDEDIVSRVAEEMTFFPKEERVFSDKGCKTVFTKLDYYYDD
Follistatin (Homo sapiens), sequence (P19883 whole entry, looked up): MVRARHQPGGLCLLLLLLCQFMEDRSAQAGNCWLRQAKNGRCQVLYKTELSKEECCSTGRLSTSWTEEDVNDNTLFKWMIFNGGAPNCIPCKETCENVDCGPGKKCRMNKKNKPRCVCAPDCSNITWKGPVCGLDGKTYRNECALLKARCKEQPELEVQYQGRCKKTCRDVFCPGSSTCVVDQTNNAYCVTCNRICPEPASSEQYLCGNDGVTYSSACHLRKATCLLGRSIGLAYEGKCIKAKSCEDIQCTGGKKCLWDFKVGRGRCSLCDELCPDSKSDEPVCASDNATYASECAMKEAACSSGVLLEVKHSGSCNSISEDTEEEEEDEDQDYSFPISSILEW
Fibroblast growth factor 2 (Homo sapiens), sequence (P09038 whole entry, looked up): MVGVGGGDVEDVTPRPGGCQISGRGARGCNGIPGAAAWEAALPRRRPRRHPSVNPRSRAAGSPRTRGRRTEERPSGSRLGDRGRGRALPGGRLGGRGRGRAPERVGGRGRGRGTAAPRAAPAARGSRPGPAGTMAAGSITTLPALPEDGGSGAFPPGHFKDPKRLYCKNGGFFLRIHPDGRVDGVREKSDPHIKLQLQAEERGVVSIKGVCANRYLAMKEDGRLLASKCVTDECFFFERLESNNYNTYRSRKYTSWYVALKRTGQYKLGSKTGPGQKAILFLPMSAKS

Compound | composite z-score [1] | composite z-score [2] | composite z-score [3] | composite z-score [4] | composite z-score [5] | composite z-score [6] | z-score [7] | composite z-score (Lefty1) | composite z-score [8] | z-score [9] | composite z-score [10] | z-score [11] | z-score [12] | z-score [13] | z-score [14] | composite z-score [15] | composite z-score [16] | composite z-score (Torsin-1A (Homo sapiens) [17]) | composite z-score (Torsin-1A (Homo sapiens) [18]) | composite z-score [19]
CCCNC(=O)[C@@]1(c2ccc([N+](=O)[O-])cc2)CC(=O)N(C2CCCCC2)[C@@H]1c1ccc(CO)cc1 | 1.86 | 1.24 | 0.548 | 0.831 | 1.24 | 1.66 | 1.34 | 0.344 | 0.533 | -0.92 (inactive) | -0.0471 | -1.83 (inactive) | 0.812 (inactive) | 0.324 (inactive) | -0.775 (inactive) | 0.206 | 0.138 | 0.0388 | 0.455 | 0.511
O=C(NCc1ccccc1)[C@@H]1c2ccccc2C(=O)N(Cc2ccccc2C(F)(F)F)[C@H]1c1ccc(CO)cc1 | -0.782 | 0.334 | 0.0179 | -0.709 | 0.592 | -0.133 | 1.86 | -0.324 | 0.32 | -0.745 (inactive) | -0.405 | -1.55 (inactive) | 0.714 (inactive) | 0.324 (inactive) | -0.0897 (inactive) | -0.752 | -0.201 | -1.55 | 0.0481 | -0.687
CCCCCCCCCCC(O)C1C=CC2C(=O)N(C)C(=O)C2N1Nc1ccc([N+](=O)[O-])cc1[N+](=O)[O-] (stereo not given) | 1.38 | 1.21 | 0.851 | 0.949 | 0.0686 | -0.597 | 1.68 | -0.524 | 1 | 0.581 (inactive) | 0.218 | -0.646 (inactive) | 0.322 (inactive) | 0.44 (inactive) | 0.932 (inactive) | 1.12 | 0.211 | -0.257 | 0.565 | -0.412
CC1=C([C@H](O)CCc2ccccc2)[C@H](CO)[C@@H]2C(=O)N(C)C(=O)[C@@H]2C1 | 0.32 | -0.183 | 0.332 | 0.431 | 0.172 | 0.227 | 1.48 | 0.475 | 0.133 | -1.01 (inactive) | -0.124 | -0.0547 (inactive) | -0.518 (inactive) | -0.321 (inactive) | -0.33 (inactive) | 0.591 | -0.218 | 0.285 | 0.0992 | 0.656
CO[C@H]1O[C@H](CO)[C@@H](OC(=O)Nc2ccccc2-c2ccccc2)[C@H](OC(=O)Nc2ccc3c(c2)OCO3)[C@H]1OC(=O)Nc1ccc2c(c1)OCO2 | 1.02 | 1.24 | 1.11 | 0.941 | 1.23 | 0.993 | -0.499 | 0.63 | 1.1 | -6.15 (inactive) | 0.35 | -1.48 (inactive) | -0.158 (inactive) | 0.792 (inactive) | -0.97 (inactive) | 0.144 | 0.271 | 0.5 | 0.723 | 1.42
COCCOC(=O)N1C(=O)[C@@]2(c3cc(C#CCC(C(=O)OC)C(=O)OC)ccc31)[C@H](C(=O)N1CCc3cc(OC)c(OC)cc3C1)[C@H]1C(=O)O[C@H](c3ccccc3)[C@H](c3ccccc3)N1[C@@H]2c1ccc(OCCO)cc1 | 2.19 | 1.2 | 0.497 | 0.783 | 1.31 | 1.45 | -1.04 | 1.02 | 0.519 | -1.25 (inactive) | 0.587 | -0.0887 (inactive) | -0.442 (inactive) | 0.0653 (inactive) | -0.333 (inactive) | 0.523 | 0.19 | 0.817 | 0.914 | 1.73
C=C(CCCC)/C(=C/C[C@@H](OC(=O)c1ccncc1)c1ccccc1OCCO)c1cnc2ccccc2c1 | 0.433 | 1.12 | 0.0585 | 0.963 | 1.44 | 1.43 | 1.34 | 1.61 | 1.17 | -0.514 (inactive) | 0.944 | -2.5 (inactive) | 0.207 (inactive) | 10.3 (active) | 0.689 (inactive) | 1.16 | 0.11 | 0.49 | -0.239 | 2.17
CCCCC(=C=CC[C@@H](O)c1ccccc1OCCO)C[C@@H](O)COCc1ccccc1 | 0.0168 | -0.399 | 0.577 | 0.479 | 0.271 | 0.668 | 0.995 | 0.0842 | 0.0771 | -2.59 (inactive) | -0.027 | -2.16 (inactive) | -0.631 (inactive) | 17.1 (active) | -0.749 (inactive) | -0.385 | 0.257 | -0.745 | -0.592 | 0.697
COCCCNC(=O)[C@@]1(Cc2ccccc2CN=[N+]=[N-])N=C(c2ccc(OCCCO)cc2)O[C@H]1c1ccccc1 | 1.75 | 1.23 | 0.895 | 0.991 | 1.25 | 0.14 | -0.0671 | 0.365 | 0.73 | 0.094 (inactive) | 0.919 | -4.74 (inactive) | -0.688 (inactive) | 0.391 (inactive) | 0.145 (inactive) | 0.284 | 0.0872 | 0.821 | 1.26 | -0.715

— PubChem BioAssay
